Experimental data reported in PubChem BioAssay (NCI).
This is part of a sample that, as a whole, favours compounds with a hit. Of some 83,000 tested, about 20% had one in any assay.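 The endpoint reported here, percent growth, reads 100 for growth as untreated, 0 for no net growth and -100 for all cells dead.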 Unmarked numbers belong to inactive results. Calls of active or inactive are those of the source. The calls were made as follows: active = growth percent below 10; inactive = the rest.

These compounds were tested on OVCAR-4 ovarian (assay: NCI-60 one-dose screen, 48 h (100 = growth as untreated, 0 = no growth, -100 = all killed)). Details: 10 µM unless noted.
`O=S(O)c1cc(Cl)cc(Cl)c1OCc1ccccc1` was tested, and the growth was 113%. Compound `O=C(C1=Cc2cc3ccccc3n2Cc2cnnn21)c1ccc(F)cc1` has a growth of 95%. `CC(C)Cc1nc(Nc2ccccc2)[nH]c(=O)c1C#N` showed a growth of 36.8%. For `C[N+]1=C(/C=C/c2ccccc2Cl)C(C)(C)c2ccccc21`, the growth was 96.1%. `CSc1ccc(N2C(=N)C(=S)N(c3ccc(C)cc3)C2=O)cc1` was tested, and the growth was 96.4%. `CC[C@H](Nc1nc(N)nc(C)c1C#N)c1nc2cccc(CN(C)c3ncc(C(=O)NO)cn3)c2c(=O)n1-c1ccccc1` gave a growth of 31.4%. With `CC(C)CCC[C@@H](C)[C@H]1CC[C@H]2[C@@H]3CC=C4c5sc(Nc6cc(C(F)(F)F)cc(C(F)(F)F)c6)nc5CC[C@]4(C)[C@H]3CC[C@]12C` the growth was 100%. With `N#CC1=C(N)Oc2c(sc3c(F)cccc23)C1c1ccc([N+](=O)[O-])cc1` (configuration not stated) the growth was 15.1%. In the case of `c1ccc(-c2c(-c3ccccc3)[n+](Cc3ccc4ccccc4c3)cn2Cc2ccc3ccccc3c2)cc1`, the growth is reported as -81.5% (active). Work on `O=C(CSc1nnnn1-c1ccccc1)Nc1ccc(Oc2ccccc2)cc1` yielded a growth of 101%. Compound `Cc1ccc2c(c1)nc(C)n2-c1ncnc2c1CC(C)c1cc(O)ccc1N2C` (configuration not stated) has a growth of 67.5%. `Fc1ccc2[nH]cc(-c3nc(-c4c[nH]c5c(Cl)nccc45)cs3)c2c1` was tested, and the growth was 65.3%. `COc1ccc(Oc2ccc(/C=C/C(=O)c3ccc(OC)c(OC)c3)cc2)cc1` gave a growth of 62.8%. Work on `CCCCC#Cc1c(I)n(C2OC(CO[Si](C)(C)C(C)(C)C)C3OC(C)(C)OC32)c(=O)n(C(=O)c2ccccc2)c1=O` (configuration not stated) yielded a growth of 82.6%. For `O=C(N/N=C/c1ccc(Cl)cc1)c1ccc(NC(=O)c2ccccn2)cc1`, the growth was -77.6% (active). `COc1cc(-c2cc(-c3ccc(Nc4nc(Nc5ccc(Cl)cc5)nc(Nc5ccc(Cl)cc5)n4)cc3)no2)cc(OC)c1OC` gave a growth of 78.8%. `NCCCNc1nc2ccccc2c2c(=O)c3cc(Cl)ccc3sc12` gave a growth of 33.4%. `Cc1ccc(OCCOCCOCCOCCOCCOc2ccc(C)n(O)c2=S)c(=S)n1O` gave a growth of 22.7%. Compound `CC1(C)CC(=O)C2=C(C1)C(c1ccc(Cl)cc1)n1ncc(C#N)c1N2` (configuration not stated) has a growth of 96.3%. `CN(C)/C(N)=N/N=C(\c1ccccc1)c1ccccn1` showed a growth of 86.6%. For `c1ccc(Nc2nc3c(s2)CCc2c[nH]cc2-3)nc1`, the growth was 78%. With `COc1cc2c(cc1OCCCN1CCN(C(=S)SCCC(C#N)(c3ccccc3)c3ccccc3)CC1)N=C[C@@H]1CCCN1C2=O` the growth was -19.2% (active). For `O=C(NCCCCCCNC(=O)OCc1ccc2c(Cl)cc(Cl)c(O)c2n1)OCc1ccc2c(Cl)cc(Cl)c(O)c2n1`, the growth was -56.9% (active). Work on `O=C(/C=C/c1ccccc1)N(C1CCCCC1)C1CCCCC1` yielded a growth of 84%. `C=CCn1cc(-c2nc3ccccc3s2)c2cc(-c3ccc4c5c(cccc35)C(=O)N(CCO)C4=O)ccc21` showed a growth of 99.6%. With `COc1cc(/C=C/C(=O)c2cccc(-n3cc(-c4ccc(Cl)cc4)[nH]c3=O)c2)ccc1O` the growth was 57%. In the case of `O=C1Nc2ccc(Cl)cc2/C1=C/c1ccc[nH]1`, the growth is reported as 44.3%. With `Cn1c2ccccc2c2c3c(c4c5cc(Br)ccc5n(C)c4c21)C(=O)N(O)C3=O` the growth was 53.7%. `O=S(=O)(NCCNc1nccc(-c2c(-c3ccc(F)c(O)c3)nc3sccn23)n1)c1ccc(Cl)cc1` gave a growth of 32.5%. In the case of `Cc1ccc(OCCOCCOCCOc2ccc(C)n(O)c2=S)c(=S)n1O`, the growth is reported as 20.5%. With `C[C@@H]1NC(=O)[C@H](Cc2ccccc2)N(Cc2cccnc2)C1=O` the growth was 102%. Compound `C=CC(CC(c1ccccc1)(c1ccccc1)c1ccccc1)N(CC)CC` (configuration not stated) has a growth of 67.5%.

These compounds were tested on SK-OV-3 ovarian in the same assay as above. Details: 10 µM unless noted.
`COc1ccc(/C=N/NC(=O)Cn2c(-c3ccc(S(C)(=O)=O)cc3)nc3ccccc32)cc1` gave a growth of 117%. Work on `CN(C)CCCn1c2c(c3ccncc3c1=O)C(=O)c1ccccc1-2` yielded a growth of 34.8%. In the case of `OC1(c2ccccc2)c2ccccc2N(c2ccccc2)c2ccc(Cl)cc21` (configuration not stated), the growth is reported as -89.3% (active). In the case of `CC1(/C=C/c2ccc(-c3ccccc3)cc2)CCn2cnc3ncnc(c32)N1O` (configuration not stated), the growth is reported as 19.8%. For `C=C1C(=O)O[C@H]2[C@H]1CC/C(COC(=O)/C=C\C(=O)NCc1ccc(Cn3c(=O)sn(CCCCl)c3=O)cc1)=C\CC[C@@]1(C)O[C@@H]21`, the growth was 97.4%. `C#Cc1cccc(NC(=O)C2CCCCN2C(=O)CCl)c1` (configuration not stated) was tested, and the growth was 33.1% [8.25 µM]. For `O=C1CCCC1[n+]1ccccc1` (configuration not stated), the growth was 80.1%. `N#C/C(=C\c1ccc(-c2cccc(Cl)c2)o1)C(=O)Nc1ncc(Cc2ccc(Cl)cc2)s1` showed a growth of 78%. With `O=S(O)c1cc(Cl)cc(Cl)c1OCc1ccccc1` the growth was 102%. Work on `O=C(C1=Cc2cc3ccccc3n2Cc2cnnn21)c1ccc(F)cc1` yielded a growth of 94.6%. `CC(C)Cc1nc(Nc2ccccc2)[nH]c(=O)c1C#N` showed a growth of 60%. `C[N+]1=C(/C=C/c2ccccc2Cl)C(C)(C)c2ccccc21` was tested, and the growth was 94.3%. `CSc1ccc(N2C(=N)C(=S)N(c3ccc(C)cc3)C2=O)cc1` gave a growth of 81.1%. `CC[C@H](Nc1nc(N)nc(C)c1C#N)c1nc2cccc(CN(C)c3ncc(C(=O)NO)cn3)c2c(=O)n1-c1ccccc1` was tested, and the growth was -19.4% (active). With `CC(C)CCC[C@@H](C)[C@H]1CC[C@H]2[C@@H]3CC=C4c5sc(Nc6cc(C(F)(F)F)cc(C(F)(F)F)c6)nc5CC[C@]4(C)[C@H]3CC[C@]12C` the growth was 89.2%. `N#CC1=C(N)Oc2c(sc3c(F)cccc23)C1c1ccc([N+](=O)[O-])cc1` (configuration not stated) was tested, and the growth was -7.03% (active). With `c1ccc(-c2c(-c3ccccc3)[n+](Cc3ccc4ccccc4c3)cn2Cc2ccc3ccccc3c2)cc1` the growth was -97.9% (active). In the case of `O=C(CSc1nnnn1-c1ccccc1)Nc1ccc(Oc2ccccc2)cc1`, the growth is reported as 102%. `Cc1ccc2c(c1)nc(C)n2-c1ncnc2c1CC(C)c1cc(O)ccc1N2C` (configuration not stated) gave a growth of 14.1%. With `Fc1ccc2[nH]cc(-c3nc(-c4c[nH]c5c(Cl)nccc45)cs3)c2c1` the growth was 47.5%. In the case of `COc1ccc(Oc2ccc(/C=C/C(=O)c3ccc(OC)c(OC)c3)cc2)cc1`, the growth is reported as 97.3%. Work on `CCCCC#Cc1c(I)n(C2OC(CO[Si](C)(C)C(C)(C)C)C3OC(C)(C)OC32)c(=O)n(C(=O)c2ccccc2)c1=O` (configuration not stated) yielded a growth of 106%. In the case of `O=C(N/N=C/c1ccc(Cl)cc1)c1ccc(NC(=O)c2ccccn2)cc1`, the growth is reported as 53.9%. `COc1cc(-c2cc(-c3ccc(Nc4nc(Nc5ccc(Cl)cc5)nc(Nc5ccc(Cl)cc5)n4)cc3)no2)cc(OC)c1OC` gave a growth of 90.7%. In the case of `NCCCNc1nc2ccccc2c2c(=O)c3cc(Cl)ccc3sc12`, the growth is reported as 77.6%. In the case of `Cc1ccc(OCCOCCOCCOCCOCCOc2ccc(C)n(O)c2=S)c(=S)n1O`, the growth is reported as 10.2%. For `CC1(C)CC(=O)C2=C(C1)C(c1ccc(Cl)cc1)n1ncc(C#N)c1N2` (configuration not stated), the growth was 82.8%. In the case of `CN(C)/C(N)=N/N=C(\c1ccccc1)c1ccccn1`, the growth is reported as 113%. For `c1ccc(Nc2nc3c(s2)CCc2c[nH]cc2-3)nc1`, the growth was 83.7%. `COc1cc2c(cc1OCCCN1CCN(C(=S)SCCC(C#N)(c3ccccc3)c3ccccc3)CC1)N=C[C@@H]1CCCN1C2=O` was tested, and the growth was -7.04% (active). `O=C(NCCCCCCNC(=O)OCc1ccc2c(Cl)cc(Cl)c(O)c2n1)OCc1ccc2c(Cl)cc(Cl)c(O)c2n1` showed a growth of 42.9%. In the case of `O=C(/C=C/c1ccccc1)N(C1CCCCC1)C1CCCCC1`, the growth is reported as 117%. In the case of `C=CCn1cc(-c2nc3ccccc3s2)c2cc(-c3ccc4c5c(cccc35)C(=O)N(CCO)C4=O)ccc21`, the growth is reported as 107%. `COc1cc(/C=C/C(=O)c2cccc(-n3cc(-c4ccc(Cl)cc4)[nH]c3=O)c2)ccc1O` gave a growth of 97.9%. Work on `O=C1Nc2ccc(Cl)cc2/C1=C/c1ccc[nH]1` yielded a growth of 117%. `Cn1c2ccccc2c2c3c(c4c5cc(Br)ccc5n(C)c4c21)C(=O)N(O)C3=O` was tested, and the growth was 3.4% (active). `O=S(=O)(NCCNc1nccc(-c2c(-c3ccc(F)c(O)c3)nc3sccn23)n1)c1ccc(Cl)cc1` gave a growth of 39.3%. In the case of `Cc1ccc(OCCOCCOCCOc2ccc(C)n(O)c2=S)c(=S)n1O`, the growth is reported as 64.9%. `C[C@@H]1NC(=O)[C@H](Cc2ccccc2)N(Cc2cccnc2)C1=O` was tested, and the growth was 99.2%. With `C=CC(CC(c1ccccc1)(c1ccccc1)c1ccccc1)N(CC)CC` (configuration not stated) the growth was 72.5%.
